Source: PubChem BioAssay
Rab9 prom act: activates the Rab9 promoter | Huh7 Rab9 promoter-luciferase reporter, luminescence, 24 h | Potency, µM (doses to about 9.22 µM), for the others: at the highest dose activation, negative = inhibition, usual class: activators | 2.8% of 320,000 active | AID 485297; further: % of control where 0% means no effect; nearly all actives have a fitted effect of over 60% in size
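Stable Rab9-luc Huh7, 1500 cells/well, 2 h settle; cmpd in DMSO, 24 h, 37 °C/5% CO2; luciferase reagent 10 min RT; luminescence.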
SMN2 splice up: enhancers of SMN2 splice variant expression | HEK293 SMN2-luciferase splicing reporter, luminescence, 30-36 h | Potency, µM (doses to about 46.1 µM), inactives show at the highest dose activity change, positive = activation, hits mostly activators | 2.8% of 210,000 active | AID 1458; further: % of control where 0% means no effect; nearly all actives have a fitted effect of over 55% in size
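qHTS luciferase splicing reporter: luminescence rises when SMN2 exon 7 is included in transfected HEK293 cells. Compound exposure lasted 30-36 h at 37C, with 4.5 mM final sodium butyrate as control, followed by a ONE-Glo read.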
ELG1 genotox: genotoxicity induction in ELG1-luciferase HEK293T cells | HEK293T ELG1-luciferase reporter, luminescence, 16 h | Potency, µM (series often up to 46 µM), without a hit: at the top dose activity change, positive = activation, actives largely listed as activators | 1.3% of 330,000 active; further: % of control where 0% means no effect; nearly all actives have a fitted effect of over 60% in size
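Genotoxicity was scored as increased ELG1-luciferase reporter signal, measured by ONE-Glo luminescence (30 min, room temperature). Compound or vehicle exposure of the HEK293T reporter cells lasted 16 hr at 37°C.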
Luc counter: Kinase-Glo luciferase inhibition (counter-screen) | Kinase-Glo luciferase, ATP luminescence, 8 min | 0.28% of 200,000 active | AID 1379 | Potency, µM (top dose mostly 38.3 µM), for the others: top-dose activity change, negative = inhibition, actives largely listed as inhibitors | Q27757; further: on the % scale 0 is the no-effect control and ±100 the full control effect; nearly all actives have a fitted effect of over 60% in size
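Compound is pinned into ATP-containing buffer (10 uM ATP, imidazole pH 7.2, 7 mM MgCl2). Kinase-Glo luciferase reagent is then added. Light output is recorded following an 8-min room-temperature incubation.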
NPC1 prom act: activates the NPC1 promoter | Huh7 NPC1 promoter luciferase reporter, 24 h | Potency, µM (highest dose often 9.22 µM), for the others: at the top dose activation, actives largely listed as activators | 2.4% of 320,000 active | AID 485313; further: % of control where 0% means no effect; nearly all actives have a fitted effect of over 60% in size
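Huh7 cells stably carrying NPC1 promoter–luciferase, plated in Opti-MEM with 10% FBS for 2 h, were exposed to compound in DMSO for 24 h at 37 °C; luciferase reagent was added for 10 min and luminescence read.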
FLuc counter: firefly luciferase modulation, counter-screen for miR-21 project; P08659; purified FLuc, Km substrates, luminescence inhibition; Potency, µM (doses to about 57.5 µM), for the others: at the highest dose activity change, negative = inhibition, hits mostly inhibitors; 6.9% of 360,000 active;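 further: plate controls were vehicle for no effect and reference inhibitor for full effect; nearly all actives have a fitted effect of over 55% in size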
Target sequence (P08659 whole entry, looked up): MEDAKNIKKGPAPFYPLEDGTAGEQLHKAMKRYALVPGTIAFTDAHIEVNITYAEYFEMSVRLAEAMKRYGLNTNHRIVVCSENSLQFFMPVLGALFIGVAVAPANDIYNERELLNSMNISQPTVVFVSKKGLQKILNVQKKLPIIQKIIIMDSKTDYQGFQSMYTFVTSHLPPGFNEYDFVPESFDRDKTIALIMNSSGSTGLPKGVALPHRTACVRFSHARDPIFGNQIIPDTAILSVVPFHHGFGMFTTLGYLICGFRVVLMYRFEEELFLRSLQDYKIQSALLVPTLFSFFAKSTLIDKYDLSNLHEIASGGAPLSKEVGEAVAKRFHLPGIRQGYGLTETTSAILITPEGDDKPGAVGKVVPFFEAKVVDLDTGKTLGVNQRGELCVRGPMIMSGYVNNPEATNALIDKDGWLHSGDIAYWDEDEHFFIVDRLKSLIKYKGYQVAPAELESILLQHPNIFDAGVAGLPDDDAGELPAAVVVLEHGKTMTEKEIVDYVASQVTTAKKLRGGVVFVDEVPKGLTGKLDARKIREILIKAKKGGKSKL
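Purified P. pyralis luciferase, 10 nM final, with Km-level 10 uM D-luciferin and 10 uM ATP in 50 mM Tris acetate pH 7.5, 10 mM Mg acetate, 0.01% Tween-20, 0.05% BSA; 6-point qHTS titration about 60 µM downward; luminescence read.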
The depositor's hits bear a star; [ ] = dose if it differs, or a comment. Shown are actives, neighbours in structure and some others; about 7.3% of the full set was active somewhere. The call rests on the fitted dose curve; in most records, active means well fitted curve in the direction sought with a large enough effect; inconclusive means small, poorly fitted or top-dose-only effect, or another doubt; inactive means no such curve, though single readings can be large; an effect the other way counts as inactive or inconclusive. Potency means the concentration at half of the fitted maximal effect.

Results for Cc1cc(=O)n2nc(N(C)CC(=O)NCc3ccccc3C)sc2n1 ?
SMN2 splice up: 5%; FLuc counter: -1%

Results for COc1ccccc1CCNC(=O)Cn1c(=O)oc2ccccc21 ?
Rab9 prom act: 4%; ELG1 genotox: -8%; NPC1 prom act: -7%; FLuc counter: 15µM*

How did Cc1ccc(-c2csc(Cc3nc(-c4ccc5c(c4)CCC(=O)N5)cs3)n2)cc1 do in these assays?
Rab9 prom act: 1%; ELG1 genotox: -24%; NPC1 prom act: -5%; FLuc counter: inconclusive

Results for O=C(Nc1ccc2ccccc2c1)c1onc2c1CCCC2 ?
Rab9 prom act: 0.56µM*; SMN2 splice up: 8.9µM*; ELG1 genotox: inconclusive; Luc counter: -8%; NPC1 prom act: 0.4µM*; FLuc counter: 0.95µM*

Results for COc1cc(/C=C/c2ccc(O)cc2)cc(OC)c1 ?
Rab9 prom act: 3.2µM*; NPC1 prom act: inconclusive; FLuc counter: 13µM*

How did Cn1nnnc1SCC(=O)Nc1ccc2c(c1)OCCO2 do in these assays?
Rab9 prom act: 1.6µM*; SMN2 splice up: 11µM*; ELG1 genotox: inconclusive; Luc counter: 2%; NPC1 prom act: 2.8µM*; FLuc counter: 13µM*

Results for COc1cccc(NC(=O)CN2C(=O)C3(SCC(=O)N3c3cc(C)cc(C)c3)c3ccccc32)c1 (stereo unspecified) ?
FLuc counter: -7%

What do the screens show for `CCCCc1nc2cc(C(=O)N3CCCCC3C(=O)OC)ccc2o1` (stereo unspecified)?
Rab9 prom act: 2.8µM*; ELG1 genotox: inconclusive; NPC1 prom act: inconclusive; FLuc counter: 15µM*

Results for COCCNC(=O)c1nc2ccccc2s1 ?
Rab9 prom act: 26%; SMN2 splice up: 14%; ELG1 genotox: 16%; Luc counter: -2%; NPC1 prom act: 0%; FLuc counter: 17µM*

Results for Cc1ccc(/C=N/Nc2cn[nH]c(=O)n2)o1 ?
Rab9 prom act: 12%; SMN2 splice up: 13%; ELG1 genotox: 3%; Luc counter: -5%; NPC1 prom act: -2%; FLuc counter: -16%

How did C(=C\c1nnc2c3ccccc3ncn12)/c1ccccc1 do in these assays?
Rab9 prom act: 3.2µM*; SMN2 splice up: 14µM*; ELG1 genotox: inconclusive; Luc counter: -4%; NPC1 prom act: 4.5µM*; FLuc counter: 1.7µM*

What do the screens show for `COc1ccc(OCC(=O)N/N=C(\C)c2cccs2)cc1`?
Rab9 prom act: -1%; ELG1 genotox: 7%; NPC1 prom act: 0%; FLuc counter: inconclusive

What do the screens show for `CN(C)c1ccc(-c2nc(Nc3ccncc3)c3ccccc3n2)cc1`?
SMN2 splice up: 11µM*; Luc counter: -8%

Results for CCc1ccc(Cn2c(CNS(=O)(=O)c3ccc(Cl)s3)nc3cccnc32)cc1 ?
FLuc counter: -19%

How did O=C1CCCN1CCCNCC(O)c1ccccc1 (stereo unspecified) do in these assays?
Rab9 prom act: -4%; ELG1 genotox: -5%; NPC1 prom act: 0%; FLuc counter: -2%

Results for Cc1ccc2oc(=O)c3cc(C(=O)Nc4cccc(C#N)c4)sc3c2c1 ?
SMN2 splice up: 10%; FLuc counter: 0%

What do the screens show for `O=C(N/N=C/c1cn(Cc2cccc(F)c2)c2ccccc12)c1cc(O)cc(O)c1`?
Rab9 prom act: 1%; ELG1 genotox: 2%; NPC1 prom act: 0%; FLuc counter: 17µM*

What do the screens show for `CCOc1ccc(NC(=O)N(Cc2cn(CC)c3ccccc23)C2CCCCCC2)cc1`?
SMN2 splice up: inconclusive; FLuc counter: -14%

What do the screens show for `Cc1ccc(S(=O)(=O)Nc2nc(C)c(C(=O)Nc3ccccc3)s2)cc1`?
Rab9 prom act: 1%; SMN2 splice up: inconclusive; ELG1 genotox: -1%; Luc counter: 4%; NPC1 prom act: -3%; FLuc counter: -18%

How did COc1cccc(C(=O)Nc2nc(-c3nnn(-c4cccc(Cl)c4C)c3C)ns2)c1 do in these assays?
FLuc counter: 12µM*

What do the screens show for `CCOC(=O)C1=C(C)C/C(=N\NC(=O)c2ccccc2O)CC1`?
Rab9 prom act: inconclusive; ELG1 genotox: 26%; NPC1 prom act: inconclusive; FLuc counter: 7.6µM*

What do the screens show for `COc1ccccc1NC=C1C(=O)OC(C)(C)OC1=O`?
Rab9 prom act: 9%; SMN2 splice up: 9%; ELG1 genotox: 0%; Luc counter: 7%; NPC1 prom act: -4%; FLuc counter: 11µM*

What do the screens show for `CCN1C(=O)c2ccc(C(=O)Nc3ccc4c(c3)OCO4)cc2C1=O`?
Rab9 prom act: 16%; ELG1 genotox: inconclusive; NPC1 prom act: 30%; FLuc counter: 2.7µM*

How did C=CCN1C(=O)C(CC(=O)O)S/C1=N/N=C/c1ccc(N(CC)CC)cc1 (stereo unspecified) do in these assays?
Rab9 prom act: -2%; ELG1 genotox: 1%; NPC1 prom act: 3%; FLuc counter: 21µM*

Results for Cc1cc(C(=O)COC(=O)Cc2ccc(Br)cc2)c(C)n1C ?
Rab9 prom act: -1%; ELG1 genotox: -1%; NPC1 prom act: 1%; FLuc counter: inconclusive

What do the screens show for `C/C(=N\OC(=O)c1ccccc1F)c1nccs1`?
Rab9 prom act: 3%; SMN2 splice up: -14%; ELG1 genotox: 1%; Luc counter: -29%; NPC1 prom act: 4%; FLuc counter: 1.3µM*

Results for Cc1ccc(-c2nc(S(=O)(=O)c3ccc(C)cc3)c(N3CCCCC3)o2)cc1 ?
SMN2 splice up: 4%; FLuc counter: 1%

How did CS(=O)(=O)c1ccc2c(c1)sc1nc(=O)c(/C=C3/C=CC(=O)C(O)=C3)c(N)n12 do in these assays?
Rab9 prom act: 1%; ELG1 genotox: inconclusive; NPC1 prom act: 20%; FLuc counter: 4.8µM*

Results for Cc1ccc(S(=O)(=O)Nc2cccc(-c3ccc(N4CCCCC4)nn3)c2)s1 ?
FLuc counter: 1.1µM*
